# Compounds without any hit were thinned out: in the full panel of roughly 83,000, 20% have a hit.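 48-hour exposure, single concentration, 96-well plates; percent growth endpoint where 0 means no net growth. Active: below 10.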 Values without a mark were called inactive. The source made the active and inactive calls.
# Legend:
# Assay in all cases: NCI-60 one-dose screen, 48 h (100 = growth as untreated, 0 = no growth, -100 = all killed)
# Conditions in all cases: 10 µM unless noted
# [1] = tested on: SK-MEL-2 melanoma
# [2] = tested on: EKVX NSCLC
# [3] = tested on: SN12C renal
# [4] = tested on: UO-31 renal
# [5] = tested on: TK-10 renal
# [6] = tested on: ACHN renal
# [7] = tested on: CAKI-1 renal
# [8] = tested on: A498 renal
# [9] = tested on: CCRF-CEM leukemia
# [10] = tested on: MOLT-4 leukemia
Compound,growth [1],growth [2],growth [3],growth [4],growth [5],growth [6],growth [7],growth [8],growth [9],growth [10]
CCOC(=O)c1c(NC(=O)c2ccccc2)sc2c3c(ccc12)OCN(C)C3,-34.4% (active),26.3%,20.4%,-75.6% (active),68.5%,-68.7% (active),-42% (active),46.5%,-0.327% (active),-33% (active)
COC(=O)[C@@]1(C)CC[C@]2(C)CC[C@]3(C)C4=CC=C5C(=CC(=O)C(O)=C5C)[C@]4(C)[C@@H](O)C[C@@]3(C)[C@@H]2C1,43.5%,51%,9.92% (active),-56.6% (active),18.4%,-49.9% (active),9.58% (active),101%,-2.39% (active),-20% (active)
CCCn1c(=S)sc2c(NNC(C)=O)nc(C)nc21,92.5%,88.5%,101%,90%,94.5%,88.1%,70.7%,78.1%,88%,114%
COc1cc(/C=C/c2cc(/C=C/c3ccc(O)c(OC)c3)n(C(=O)Nc3ccc(Cl)cc3)n2)ccc1O,-23.5% (active),16.9%,9% (active),2.71% (active),23.1%,9.29% (active),0.131% (active),-0.596% (active),4.45% (active),-2% (active)
CCN(CC)CCOc1ccc2c(-c3ccccc3)c(-c3ccc(OC)cc3)c(=O)oc2c1,51.6%,83.9%,68.5%,62.6%,75.9%,75.3%,71.9%,70.2%,75.3%,35.4%
Cc1cccc(N=Nc2cccc(C)c2)c1,110%,96.2%,96.7%,86.8%,114%,99.8%,96.2%,93.8%,108%,111%
COc1ccc(/C=C/C(c2cc(OC)c(OC)c(OC)c2)n2cncn2)cc1O (stereo not given),18.2%,59.4%,49.6%,54.2%,41.2%,63.1%,34.5%,19.8%,6.31% (active),21.8%
Cc1sc2nc(NCCN)[nH]c(=O)c2c1C,103%,89.6%,90%,91.4%,96.9%,91.2%,100%,91.8%,117%,106%
CC(C)C1C2=C(NCCN1C(=O)c1ccncc1)C(C)(C)N(Cc1ccccc1)C2=O (stereo not given),97.4%,99.1%,93.3%,83.2%,89.9%,105%,94.4%,113%,108%,84%
Cc1cc(=O)n(C(=S)Nc2ccc(Cl)cc2)c2cc(O)ccc12,104%,94.7%,105%,72.2%,116%,100%,85.1%,122%,110%,102%
O=C(c1cccc(N2CCOCC2)n1)c1c[nH]c2ccccc12,103%,76.3%,89.9%,66.9%,120%,86.5%,76%,85.2%,97.2%,100%
COc1cccc(CNc2c3ccccc3nc3ccccc23)c1OC,79.2%,36.3%,30.9%,25.2%,59.5%,21.1%,33.7%,-4.13% (active),,17.9%
Cc1ccc(C(=O)c2ccc(CC(=O)N/N=C/c3cccc(O)c3O)n2C)cc1,95.3%,58.8%,46.8%,14.2%,38.8%,13.5%,37.3%,93.3%,,11.2%
COc1cc(Cc2cc(-c3ccccc3)nn(Cc3ccccc3)c2=O)cc(OC)c1OC,38.4%,14.7%,40.9%,21.6%,45.2%,27.9%,44.4%,51.1%,,5.01% (active)
COCCn1cc(-c2nc(-c3c[nH]c4ncccc34)cs2)c2ccccc21,77.5%,16.4%,77.8%,41%,36.2%,67.6%,62.7%,44.7%,,48.7%
CC(C)c1ccc2c(c1)CC[C@H]1[C@](C)(C(=O)OCC#CCN3CCCC3)CCC[C@]21C,103%,74.8%,71.5%,60.7%,98.6%,86.2%,94.5%,105%,,72.7%
CNC(=O)c1cc(Oc2ccc3c(c2)sc2nc(-c4ccc(Cl)c(C(F)(F)F)c4)cn23)ccn1,59.4%,46.7%,64.4%,58.8%,48.3%,62.9%,74.1%,50.6%,,41.6%
COc1ccc(OC)c(Nc2nnc(-c3cc(OC)c(OC)c(OC)c3)o2)c1,99.7%,99.8%,89.5%,89.6%,103%,105%,100%,89.9%,,84.1%
COC12C=C/C(=C(/C(=O)OCc3csc(SC)n3)C(=O)CCCCCCCCC3(OC)C=C/C(=C(/C(=O)OCc4cnc(SC)s4)C(=O)CCCCCCCC1)O3)O2 (stereo not given),55.8%,33.5%,28.9%,43.5%,47.6%,6% (active),68%,34.9%,,1.34% (active)
COc1cc(/C=C/C(=O)N2CCN(C(=O)c3cc(OC)c(OC)c(OC)c3)CC2)ccc1OCCCOc1cc2c(cc1OC)C(=O)N1CCC[C@H]1C=N2,-42.4% (active),8% (active),13.9%,-12.8% (active),6.61% (active),0.236% (active),3.12% (active),-55.8% (active),,7.57% (active)
Clc1ccc(Nc2nnc(CNc3ccccc3)c3ccccc23)cc1,8.63% (active),16.9%,28.9%,1.91% (active),-0.692% (active),7.07% (active),28.2%,24.7%,,-9.21% (active)
Cc1ccc2c(c1)nc(C)n2-c1ncnc2c1CC(C)c1cc(O)ccc1N2C (stereo not given),21.4%,44.2%,52.3%,47.9%,56.1%,49.5%,42.4%,6.65% (active),,13.4%
CCOC(=O)CNC1=C(Cl)C(=O)N(Cc2ccc(Cl)cc2)C1=O,101%,100%,99.1%,66.6%,102%,101%,95.4%,90.3%,,98.2%
NS(=O)(=O)c1ccc(C(=O)N=Nc2c(O)[nH]c3ccc(Cl)cc23)cc1,105%,95.8%,94.9%,83.8%,115%,107%,92.6%,75.3%,,107%
CC1SC(c2ccccc2O)N(NC(=O)CCC(=O)c2nc3ncccc3[nH]2)C1=O (stereo not given),95.8%,85.7%,101%,66.9%,103%,97.4%,80.3%,90.6%,116%,123%
Cc1cc(=O)oc2cc(Oc3nc(Br)cn4c(Br)cnc34)ccc12,78%,75.6%,75.8%,58.8%,114%,65.8%,95.7%,97.4%,106%,87.5%
Cc1ccc2c(/C=C/C(=O)c3cc(CN4CCOCC4)c(O)c4nc(C)ccc34)cc(CN3CCOCC3)c(O)c2n1,-2.61% (active),31.5%,7.92% (active),-16.8% (active),17.8%,-26.3% (active),12.9%,-16.5% (active),,-2.3% (active)
CCN(CC)CCOc1ccc(/C(=C(\C)Cc2ccc(OC)cc2)c2ccc(OC(=O)NCc3ccccc3)cc2)cc1,69.1%,73%,74.7%,46.3%,71.4%,81.4%,69.3%,84.8%,,1.91% (active)
